Screens from PubChem.
Only some compounds are listed: those with a hit (about 6.7% of all), similar ones and a draw of the others.
Anthrax LF inh2: inhibitors of Bacillus anthracis lethal factor protease. P15917. multiplex microsphere protease cleavage assay, LF. inhibition, % at 10 µM. 360,000 compounds, 0.12% hits; also: plate controls were buffer without enzyme for full effect and enzyme alone for no effect
Autofluor counter: counter-screen for toxin protease inhibitors: compound fluorescence; compound autofluorescence counterscreen, microsphere flow cytometry; active compounds read high; fluorescence intensity (concentration not given with the values); 360,000 compounds, 3.1% hits; AID 624483; in the data active = fluorescence intensity above about 16000; inconclusive = no clear call, values can overlap the other calls
Mtb FBA inh: inhibits M. tuberculosis FBA enzyme. 360,000 compounds, 2.3% hits. P9WQA3. inhibition, % at 1 µM. purified M. tuberculosis FBA, fluorescence read-out; in the data active = inhibition above about 27%;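 also: 0% = vehicle and 100% = reference inhibitor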
Target sequence (P9WQA3 whole entry, looked up): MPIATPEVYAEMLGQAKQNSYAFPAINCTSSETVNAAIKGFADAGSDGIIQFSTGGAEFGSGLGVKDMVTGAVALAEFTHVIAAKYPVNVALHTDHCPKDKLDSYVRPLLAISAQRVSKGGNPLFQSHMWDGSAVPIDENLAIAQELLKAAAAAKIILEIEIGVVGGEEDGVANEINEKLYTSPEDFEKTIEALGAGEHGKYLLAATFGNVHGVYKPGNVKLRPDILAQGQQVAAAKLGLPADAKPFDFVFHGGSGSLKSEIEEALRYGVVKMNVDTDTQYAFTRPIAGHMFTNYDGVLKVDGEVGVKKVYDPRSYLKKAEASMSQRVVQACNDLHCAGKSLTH
BoNT A protease: BoNT A light chain protease inhibition; multiplex microsphere protease substrate cleavage, flow cytometry; inhibition, % at 10 µM; 360,000 compounds, 0.17% hits; AID 588499; also: plate controls were buffer without enzyme for full effect and enzyme alone for no effect
BoNT-F LC inh: blocks Botulinum neurotoxin F light chain protease | Multiplex microsphere protease cleavage assay, flow cytometry | inhibition, % at 10 µM | 360,000 compounds, 0.22% hits | AID 588497; in the data active = inhibition above about 35%, passing the limit was not always enough; inconclusive = no clear call, values can overlap the other calls; also: plate controls were buffer without enzyme for full effect and enzyme alone for no effect
GDH-TPI counter: GDH-TPI coupled enzyme inhibition counter-screen | GDH-TPI coupled enzyme counterscreen, NADH absorbance | inhibition, % at 4.8 µM | 360,000 compounds, 1.2% hits; in the data active = inhibition above about 30%;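 also: 0% = DMSO wells and 100% = wells lacking the enzyme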
The depositor's hits bear a star. Rule as the data show it, unless noted: active = inhibition above about 30%; inconclusive = no clear call, values can overlap the other calls; inactive = below that.

What do the screens show for `COC(=O)c1ccc(OCC(=O)Nc2nn(-c3ccccc3)nc2C(N)=O)cc1`?
Anthrax LF inh2: 0; Autofluor counter: 22226*; Mtb FBA inh: 5; BoNT A protease: inconclusive; BoNT-F LC inh: -4; GDH-TPI counter: 5

Results for CC(C)c1[nH]c(=O)c(C#N)c2c1COC(C)(C)C2 ?
Anthrax LF inh2: -1; Autofluor counter: 21618*; Mtb FBA inh: 4; BoNT A protease: -4; BoNT-F LC inh: -3; GDH-TPI counter: 13

What do the screens show for `COc1cc(OC)nc(Oc2ccccc2C(=O)Oc2cccc(C)c2)n1`?
Anthrax LF inh2: -2; Autofluor counter: 7524; Mtb FBA inh: -2; BoNT A protease: -1; BoNT-F LC inh: -15; GDH-TPI counter: 7

Results for COc1ccccc1/C=C1\SC(=S)N(Nc2nc(C)cc(C)n2)C1=O ?
Anthrax LF inh2: 0; Autofluor counter: 24819*; Mtb FBA inh: -2; BoNT A protease: -4; BoNT-F LC inh: -6; GDH-TPI counter: 4

How did CC1CC(=O)NN=C1c1cccs1 (stereo not drawn) do in these assays?
Anthrax LF inh2: -12; Autofluor counter: 3717; Mtb FBA inh: -2; BoNT A protease: inconclusive; BoNT-F LC inh: inconclusive; GDH-TPI counter: 9

How did Nc1nc(CN2CCN(C(c3ccccc3)c3ccccc3)CC2)nc(Nc2ccccc2)n1 do in these assays?
Anthrax LF inh2: 6; Autofluor counter: 5280; Mtb FBA inh: 0; BoNT A protease: inconclusive; BoNT-F LC inh: inconclusive; GDH-TPI counter: -6

How did CC(=O)NC1C(c2nc3ccccc3s2)=C(c2ccccc2)C(=O)N1c1ccc(C)cc1 (stereo not drawn) do in these assays?
Anthrax LF inh2: -10; Autofluor counter: 4253; Mtb FBA inh: 0; BoNT A protease: 0; BoNT-F LC inh: -8; GDH-TPI counter: 22

Results for NC(=O)CSc1nnc(-c2ccc(S(=O)(=O)N3CCCC3)cc2)n1Cc1ccco1 ?
Anthrax LF inh2: 0; Autofluor counter: 19668*; Mtb FBA inh: 1; BoNT A protease: 4; BoNT-F LC inh: 3; GDH-TPI counter: -4

How did CCC(CC)C(=O)N(C)c1c(C)nc2c(OCC3CCCCC3)cccn12 do in these assays?
Anthrax LF inh2: -3; Autofluor counter: 3945; Mtb FBA inh: -2; BoNT A protease: 0; BoNT-F LC inh: -8; GDH-TPI counter: 10

Results for Oc1ccc2c(c1)c1ccccc1c1ncccc21 ?
Anthrax LF inh2: -3; Autofluor counter: 3660; Mtb FBA inh: 1; BoNT A protease: 0; BoNT-F LC inh: 2; GDH-TPI counter: 1

How did COc1cc(-n2cnnn2)ccc1S(=O)(=O)N1CCOCC1 do in these assays?
Anthrax LF inh2: 1; Autofluor counter: 22844*; Mtb FBA inh: -2; BoNT A protease: inconclusive; BoNT-F LC inh: -2; GDH-TPI counter: 8

What do the screens show for `Cc1cc(/C=C2\NC(=S)N(C)C2=O)ccc1N1CCCC1`?
Anthrax LF inh2: 5; Autofluor counter: 6349; Mtb FBA inh: -18; BoNT A protease: 5; BoNT-F LC inh: 9; GDH-TPI counter: 9

What do the screens show for `COc1ccc(C(=O)Nn2cnnc2)c(OC)c1`?
Anthrax LF inh2: 0; Autofluor counter: 21828*; Mtb FBA inh: -2; BoNT A protease: 1; BoNT-F LC inh: 0; GDH-TPI counter: -12

What do the screens show for `COc1ccc(C(=O)NCc2ccc(N3CCN(C)CC3)cc2)cc1`?
Anthrax LF inh2: 23; Autofluor counter: 3554; Mtb FBA inh: 0; BoNT A protease: 4; BoNT-F LC inh: 31; GDH-TPI counter: 5

What do the screens show for `CC(C)c1ccc(CN(C(=O)c2cc3ccccc3oc2=O)C2CCS(=O)(=O)C2)cc1` (stereo not drawn)?
Anthrax LF inh2: -12; Autofluor counter: 21498*; Mtb FBA inh: -3; BoNT A protease: inconclusive; BoNT-F LC inh: 5; GDH-TPI counter: 7

Results for COc1ccc(OCCOC(=O)CNC(=O)c2cccc(C)c2)cc1 ?
Anthrax LF inh2: inconclusive; Autofluor counter: inconclusive; Mtb FBA inh: 4; BoNT A protease: inconclusive; BoNT-F LC inh: inconclusive; GDH-TPI counter: 8

Results for O=C(NCc1cccnc1)/C(=C\c1ccc(-c2cccc(Cl)c2)o1)S(=O)(=O)c1ccccc1 ?
Anthrax LF inh2: 3; Autofluor counter: 7557; Mtb FBA inh: 0; BoNT A protease: 2; BoNT-F LC inh: 8; GDH-TPI counter: 41*

Results for COc1ccc(NC(=O)c2cc(C)on2)cc1 ?
Anthrax LF inh2: 4; Autofluor counter: 4201; Mtb FBA inh: -2; BoNT A protease: -1; BoNT-F LC inh: -1; GDH-TPI counter: -13

Results for c1ccc(CCNCc2cccnc2)cc1 ?
Anthrax LF inh2: 2; Autofluor counter: 3770; Mtb FBA inh: 0; BoNT A protease: -3; BoNT-F LC inh: -20; GDH-TPI counter: 3

What do the screens show for `O=C1c2ccccc2C(=O)N1CCc1nc(-c2ccccn2)no1`?
Anthrax LF inh2: -4; Autofluor counter: 21427*; Mtb FBA inh: -5; BoNT A protease: 5; BoNT-F LC inh: 5; GDH-TPI counter: -5

What do the screens show for `CC(=O)COc1cccc2ccc(/C=C/c3ccc(Br)s3)nc12`?
Anthrax LF inh2: 3; Autofluor counter: 3515; Mtb FBA inh: 0; BoNT A protease: 0; BoNT-F LC inh: -6; GDH-TPI counter: 17

What do the screens show for `COc1ccc2c(c1)c1ncn(Cc3ccco3)c(=O)c1n2C`?
Anthrax LF inh2: 0; Autofluor counter: 4443; Mtb FBA inh: 129*; BoNT A protease: 0; BoNT-F LC inh: -2; GDH-TPI counter: 2

How did O=c1oc2cc(O)ccc2cc1-c1ccccc1 do in these assays?
Anthrax LF inh2: 0; Autofluor counter: 4792; Mtb FBA inh: active; BoNT A protease: 2; BoNT-F LC inh: 7; GDH-TPI counter: 12

How did Cc1ccc(CNC(=O)CCCC(=O)c2ccccc2)cc1 do in these assays?
Anthrax LF inh2: -8; Autofluor counter: 3319; Mtb FBA inh: 3; BoNT A protease: -4; BoNT-F LC inh: 1; GDH-TPI counter: 0

How did CN(C)CCNC(=O)c1cc(Br)ccc1Cl do in these assays?
Anthrax LF inh2: 0; Autofluor counter: 21132*; Mtb FBA inh: 0; BoNT A protease: -1; BoNT-F LC inh: 0; GDH-TPI counter: -7

How did CCCCNC(=O)CSc1nc2ccccc2c(=O)n1CCNC(C)=O do in these assays?
Anthrax LF inh2: -3; Autofluor counter: 9968; Mtb FBA inh: 0; BoNT A protease: -2; BoNT-F LC inh: -9; GDH-TPI counter: -4

How did COc1ccc(CNCC(O)(c2ccc(Cl)cc2)c2ccc(Cl)cc2)cc1 do in these assays?
Anthrax LF inh2: -6; Autofluor counter: 21174*; Mtb FBA inh: -1; BoNT A protease: -2; BoNT-F LC inh: -16; GDH-TPI counter: -7

What do the screens show for `CCOC(=O)c1ccccc1NC(=O)c1ccccc1NS(C)(=O)=O`?
Anthrax LF inh2: -2; Autofluor counter: 4356; Mtb FBA inh: 1; BoNT A protease: 0; BoNT-F LC inh: inconclusive; GDH-TPI counter: -3
